Only some compounds are listed: those with a hit (about 12% of all), similar ones and a draw of the others.
Pf growth 96h: P. falciparum growth inhibition at 96 hours. P. falciparum luciferase reporter growth, 96 h. Potency, µM (top dose mostly 28.7 µM), for the others: at the top dose activity change, negative = inhibition, most hits filed as inhibitors. 320,000 compounds, 6.9% hits; note: % is set by controls: 0 for no effect and ±100 for the full control effect
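96 h incubation, 37 C, 5% CO2, of luciferase-reporter P. falciparum-infected RBCs (2% hematocrit, 0.05% parasitemia final) with test compounds; endpoint luminescence.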
NS1 function inh: blocks influenza NS1 protein function | 270,000 compounds, 0.4% hits | Potency, µM (doses to about 46.1 µM), without a hit: at the highest dose activity, positive = more growth; calls by dose curve; note: actives are rising curves; nearly all actives have a fitted effect of over 50% in size
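Recovery from NS1-induced slow growth read by OD600 in budding yeast switched to galactose assay medium (pH 6.0, -URA) at 1:100 dilution. Compound 23 nl per well; the matching strain lacking NS1 serves as control.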
Pf growth 48h: inhibits P. falciparum growth in the first generation, 48 h; P. falciparum luciferase growth in erythrocytes, 48 h; Potency, µM (doses to about 28.7 µM), for inactives: at the top dose activity change, negative = inhibition, usual class: inhibitors; 310,000 compounds, 5.9% hits; note: % is set by controls: 0 for no effect and ±100 for the full control effect
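Cell-based growth assay: transgenic P. falciparum expressing firefly luciferase, cultured in red cells within RPMI 1640 containing 0.5% w/v Albumax, 24 mM bicarbonate and gentamycin. A drop in luciferase activity indicates inhibition.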
SARS PLpro yeast: inhibitors of SARS-CoV papain-like protease in yeast | S. cerevisiae expressing SARS-CoV PLpro, growth rescue | Potency, µM (top dose mostly 32.9 µM), for inactives: at the highest dose activity, positive = growth rescue, actives largely listed as activators | 330,000 compounds, 0.19% hits | AID 485353; calls by dose curve; note: 0% is about no effect; nearly all actives have a fitted effect of over 55% in size
HCV inh: inhibitors of hepatitis C virus infection; 340,000 compounds, 3.4% hits; Potency, µM (doses to about 41.8 µM), inactives show top-dose activity change, negative = inhibition, hits mostly inhibitors; Huh7.5.1 HCVcc-Cre infection, luciferase reporter, 44 h; AID 651820; note: % is set by controls: 0 for no effect and ±100 for the full control effect
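Cells (1,000/well) were plated 4 h before compound, then infected with HCVcc-Cre virus (~0.5 moi). After 44 h further culture, infection was read as luciferase luminescence following a 15 min substrate incubation at room temperature.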
AMA1 RON2 block: disrupts binding of P. falciparum AMA1 to RON2; AID 720542; 360,000 compounds, 0.2% hits; Potency, µM (top dose mostly 58.2 µM), for inactives: at the highest dose activity change, negative = inhibition, hits mostly inhibitors; AlphaScreen AMA1-biotinylated RON2 peptide binding;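 note: 0% = vehicle wells and -100% = peptide control; nearly all actives have a fitted effect of over 45% in size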
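AMA1 (3D7) with his tag at 25 nM final met compounds first, then biotinylated RON2 peptide at 25 nM; detection used donor plus acceptor beads, 10 µg/mL apiece, read by AlphaScreen after 30 min at room temperature.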
* hit, by the source's call; i = inactive; ? = inconclusive; . = no result shown; [ ] = dose if it differs, or a comment. Unless noted, calls come from the whole dose curve; as a rule, active = well fitted curve in the direction sought with a large enough effect; inconclusive = small, poorly fitted or top-dose-only effect, or another doubt; inactive = no such curve, though single readings can be large; an effect the other way counts as inactive or inconclusive. Potency is the fitted concentration of half-maximal effect.

SMILES	Pf growth 96h	NS1 function inh	Pf growth 48h	SARS PLpro yeast	HCV inh	AMA1 RON2 block
COCCC1CCCCN1C(=O)c1cccc(OC2CCN(S(C)(=O)=O)CC2)c1 (stereo not given)	-6%	6%	-4%	-2%	.	1%
Cc1ccc(S(=O)(=O)N2CCN(C(=O)CN3CCCSc4ccccc43)CC2)cc1	?	.	?	1%	10%	-4%
CC(C)c1c(C(=O)N/N=C/c2ccc(OCc3ccccc3)cc2)nnn1-c1nonc1N	?	-25%	?	-8%	?	-1%
COc1cccc2c1cc1c(=O)n(CC(=O)NCc3ccccn3)nc(C)n12	80%	26%	20%	0%	1%	4%
COc1ccc(C2CC(c3cccs3)=NN2C(=S)Nc2ccccc2)cc1OC (stereo not given)	9.3µM*	-5%	6.6µM*	-17%	9%	-19%
Cc1cc(C(=O)COC(=O)Cc2n[nH]c(=O)c3ccccc23)c(C)n1-c1cccc(C(F)(F)F)c1	2.9µM*	9%	9.3µM*	-17%	?	-2%
O=[N+]([O-])c1cc(Cl)cc(/C=N/Nc2nc3ccccc3s2)c1O	44%	-2%	52%	-4%	11µM*	25%
Cc1sc(NC(=O)CSc2nnc(N)s2)c(C#N)c1C	21%	15%	23%	0%	0%	22%
Cc1cc(NC(=O)c2cc(-c3ccco3)on2)nn1Cc1ccc(Cl)cc1	.	1%	6.6µM*	3%	?	-9%
COc1ccc2c(C(=O)c3ccc(C)cc3)n(Cc3ccc(C(N)=O)cc3)[n+]([O-])c2c1	?	.	?	7%	29%	24%
Cc1c(C(=O)N2CCCCC2)oc2ccc(Br)cc12	108%	.	75%	-5%	22µM*	0%
COC(=O)[C@@]1(Cc2ccc(F)cc2)[C@H]2c3cc(C(=O)N4CCCC4)n(CCc4ccc(OC)c(Br)c4)c3C[C@H]2CN1C(=O)c1ccccc1	.	.	.	.	.	-1%
Cc1ccc(NC(=O)c2cc(C(=O)c3cc(Cl)ccc3O)cn(-c3ccc(C)cc3)c2=O)cc1	0.19µM*	23%	0.33µM*	?	?	-16%
C[C@H]1[C@@H](Cc2cc(Cl)cc(Cl)c2)N(c2ccccc2)c2ccccc2CN1Cc1ccccc1	.	.	.	.	.	25%
COc1nnc(-c2ccc(C)c(S(N)(=O)=O)c2)c2ccccc12	2.9µM*	8%	.	0%	?	-8%
CC(C(=O)NCc1ccco1)n1nc(-c2ccccc2)c2cc(Cl)ccc21 (stereo not given)	?	0%	.	5%	-10%	-8%
Clc1ccsc1-c1csc(-c2cccnc2)n1	?	-160%	.	-18%	14µM*	4%
O=C(NCc1ccccc1Cl)C1CCC(CNc2c(N3CCOCC3)c(=O)c2=O)CC1 (stereo not given)	-15%	1%	-14%	-5%	9%	-1%
COc1cc(/C=C2\C(=N)N3N=C(S(C)(=O)=O)SC3=NC2=O)ccc1OC(=O)c1cccs1	25%	-9%	?	3%	-24%	37%
CCC(=O)N1CC2(CC(c3cccc(NC(=O)COc4ccc(Cl)cc4)c3)=NO2)C[C@@H]1C(N)=O (stereo not given in full)	?	-6%	?	1%	.	.
CN(Cc1nc2ccccc2c(=O)[nH]1)CC(O)COCc1ccco1 (stereo not given)	6.6µM*	5%	-7%	2%	4%	172%
Cc1ccnc(NC(=O)CCC(=O)N(CC(=O)NC2CCCCC2)C2CCCC2)c1	-16%	2%	-10%	0%	7%	-6%
COc1ccc(NC(=S)N(CCC(C)C)C2CCN(C(C)C)CC2)cc1	38%	-4%	-8%	-2%	?	10%
O=C(Nc1ccc(OC(F)F)cc1)Nc1cccc(C(F)(F)F)c1	5.2µM*	-209%	.	-39%	?	5%
CCOC(=O)C1=C(c2ccccc2)Nc2ncnn2C1c1ccc(C(=O)O)cc1 (stereo not given)	33%	8%	42%	2%	4%	-15%
SMILES	Pf growth 96h	NS1 function inh	Pf growth 48h	SARS PLpro yeast	HCV inh	AMA1 RON2 block
CCC(=O)/C=C1/Sc2ccccc2N1CC	391%	-6%	-23%	-28%	-14%	-9%
O=C(CSc1nnnn1C1CCCC1)NCc1ccc2c(c1)OCO2	10µM*	-11%	4%	4%	11%	8%
[O-][n+]1c2ccccc2c2n1CCN1CCOC21c1ccc(Cl)cc1 (stereo not given)	?	.	?	4%	?	-6%
COc1ccc(Oc2nc(-c3ccccn3)nc3ccccc23)cc1	0.37µM*	-44%	1.7µM*	-3%	13µM*	99%
Cc1cc(NC(=O)CSC2=Nc3ccccc3C3=NC(Cc4ccccc4)C(=O)N23)n[nH]1 (stereo not given)	?	-16%	?	13%	-8%	0%
CC(Oc1ccc(Cl)cc1Cl)C(=O)Nc1ccncc1 (stereo not given)	-5%	-154%	10µM*	-21%	?	0%
COc1ccccc1-c1c(C)nn2c(N3CCC4(CC3)OCCO4)cc(C)nc12	12%	-35%	?	-25%	?	3%
OC(CNCc1ccncc1)c1ccccc1 (stereo not given)	-25%	3%	35%	4%	24%	1%
COc1ccc(CC(=O)N2CCN(c3ccccc3F)CC2)cc1OC	22%	8%	7%	8%	11µM*	-11%
c1ccc(COCCC2CO2)cc1 (stereo not given)	-7%	8%	36%	4%	.	.
COc1ccccc1C(=O)N/C(=C\c1ccc(Br)cc1)C(=O)N1CCCC1	-9%	-9%	-10%	0%	-27%	-3%
CC(O)CNc1nc2c(c(=O)n(C)c(=O)n2C)n1Cc1cccc(Br)c1 (stereo not given)	-12%	-4%	-17%	-17%	11µM*	-4%
COc1cccc(NC(=O)CN(C)C(=O)CCCc2nc3ccccc3s2)c1	?	.	-4%	2%	-15%	11%
COc1ccc(NC(=S)NC(=O)CC(C)C)c(OC)c1	i	.	25%[5.75 µM]	0%	?	5%
CCOc1cc(C(=S)N2CCOCC2)ccc1OS(=O)(=O)c1ccc(OC)cc1	?	1%	-9%	0%	?	-4%
N#C/C(=C\c1cc(O)c(O)c(O)c1)C(N)=O	?	1%	10µM*	1%	17%	?
COc1ccc(-c2c3c(=O)n(C)c(=O)n(C)c3cn2C2CCCCC2)cc1	22%	-10%	?	1%	25µM*	-19%
Cn1c(-c2ccccc2[N+](=O)[O-])[n+](C)c2ccccc21	4.1µM*	-3%	10µM*	1%	-5%	2%

From PubChem
